Experimental data published in the supplement of paper PMC6555819.

Experiments:
Test in all cases: PBM binding z-score (relative to random genomic background probes); higher = stronger binding; sequences stand for … in GC…GCGATTGACAGCGTAGAATGAAGG
[1] = test system: FXR:RXRa (NR concentration 270 nM, RXRa partner concentration 90 nM)
How it was run: (§1)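 The probes on custom Agilent 4×180K protein-binding microarrays were double-stranded, with 34-nt variable regions bearing direct-repeat seeds, single-nucleotide variants, half-site ablations and random human genomic background sequences. Incubation lasted 1 h with ligand-free nuclear receptor dimers in PBS pH 7.4, 2% milk, 0.02% Triton X-100, 1 mM DTT, 0.2 mg/mL BSA and 0.4 mg/ml salmon testes DNA. Antibodies against each partner (one per run) detected bound dimers, and fluorescence scans were regression-normalized. Binding z-scores take the random background probes as reference.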

[2] = test system: LXRa:RXRa (NR concentration 270 nM, RXRa partner concentration 90 nM)
How it was run: as §1

[3] = test system: LXRa homodimer (NR concentration 270 nM)
How it was run: as §1

[4] = test system: LXRb:RXRa (NR concentration 270 nM, RXRa partner concentration 90 nM)
How it was run: as §1

[5] = test system: LXRb homodimer (NR concentration 270 nM)
How it was run: as §1

[6] = test system: PPARa:RXRa (NR concentration 270 nM, RXRa partner concentration 90 nM)
How it was run: as §1

[7] = test system: PPARg:RXRa (NR concentration 180 nM, RXRa partner concentration 90 nM)
How it was run: as §1

[8] = test system: PPARg:RXRa 270nM:90nM, anti-RXR (NR concentration 270 nM, RXRa partner concentration 90 nM)
How it was run: as §1

[9] = test system: PPARg:RXRa 30nM:10nM, anti-RXR (NR concentration 30 nM, RXRa partner concentration 10 nM)
How it was run: as §1

[10] = test system: PPARg:RXRa 90nM:30nM, anti-RXR (NR concentration 90 nM, RXRa partner concentration 30 nM)
How it was run: as §1

Sequence	PBM binding z-score [1]	PBM binding z-score [2]	PBM binding z-score [3]	PBM binding z-score [4]	PBM binding z-score [5]	PBM binding z-score [6]	PBM binding z-score [7]	PBM binding z-score [8]	PBM binding z-score [9]	PBM binding z-score [10]
TATACAGGTTCAAAGGCCAGAGTACGAATGTCGA	3.17	4.13	2.06	2.27	1.19	3.41	2.89	3.54	1.9	2.88
TCTAGTTGGTCAAGGGTCACACACTCGAAATGCG	4.17	3.76	1.25	4.01	0.821	5.27	9.83	8.51	9.9	9.97
GTACCAAGGTGAAAAGGTCGTTGATGAGTAGGCG	2.32	1.94	0.42	1.99	-0.22	3.63	2.62	3.36	1.38	2.94
CCTAGCAGGCCAGGGTCACTCAGGCATTTCGCTT	1.73	1.43	-0.738	1.49	-0.994	2.75	0.469	1.25	-0.561	0.308
GCTTACGGGTCAAAGGTTATAGCGTGAATAGAAT	7.45	5.66	0.631	5.61	0.387	6.97	11	9.25	9.52	9.99
ACTATTAGTTGAGACGAGGGCAACCGGTAGGTTG	0.623	0.318	0.134	0.06	-0.0535	0.319	0.685	-0.0601	-0.0682	0.00323
ATTACAGGGTCACTAGGCCAGAGTAGGTACGAAT	6.12	4.57	0.484	3.59	1.62	5.94	8.17	6.86	3.45	5.84
TCTCAGAGGACACGAAAGGTCAGAGCTCGACATC	3.13	4.15	3.56	3.12	0.409	3.52	1.66	3.01	3.08	2.85
TCTATTAGTTGAAGCGCAACCGACGAGTCCGTTT	0.428	0.488	-0.0421	0.375	0.082	0.55	-0.192	1.85	3.58	2.67
CCTCGGTGGACAGAAGGTCAGAGCTGTCCGCTTT	1.33	1.62	-0.089	0.847	-0.688	1.75	0.418	2.42	-0.194	1.62
CCTCCTAGGTCATGGTCAGCTAATCTACAGTATG	3.85	2.79	0.804	2.24	0.0954	3.8	2.72	2.89	0.958	2.09
CCGACTGGGGCAAAGGTTTCCATACTCAGTACGA	-0.478	-0.199	-0.443	0.175	-1.02	3.35	8.18	7.78	8.2	9.01
GCTTACGGGTCAAAGGTGATAGCATGAATAGAAT	6.24	4.59	0.0435	4.64	0.353	6.57	10.2	8.54	7.83	9.26
TGAATGAGGTTATAAGATCAGGAAACGTTGCAAA	1.24	1.53	-0.511	1.5	-0.0615	2.98	1.29	2.14	0.703	1.62
CGACAAAGTTCAAGGTAACGTAACAGAAAGCAGC	5.84	5.54	1.97	3.29	0.658	4.63	3.59	4.67	1.47	3.46
ATCCCTAGGTAAAAGTTCAGTGAATCCCGAGGAT	0.811	1.11	0.954	0.838	0.347	2.71	3.92	4.85	3.04	4.55
TCTCCTAGGTCAACGATGGTCAGCTAATCTGCTA	4.13	3.59	0.622	2.49	0.781	3.76	2.68	3.76	3.64	3.51
CCGACTGGGGCAAAGCTTACCATACTCAGTACGA	-0.466	-0.638	-0.547	-0.287	-0.784	0.592	1.53	2.52	0.444	2.26
TCATATAGGTAAATAGGTGAAAGTCCGTAAGTTA	1.38	1.32	0.298	1.06	-0.103	3.79	5.17	5.12	4.83	5.34
TGTCCAAGTTCAAAGGTAACGTAAGTATCCACAC	4.56	4.49	1.09	3.06	0.689	4.29	4	4.65	2.1	4.16
CCTAGCAGGCCAATCTGGATCACTCAAGGCTTGA	-0.3	-0.327	-0.53	-0.467	-0.696	-0.131	0.141	-0.529	-0.702	-0.514
ATATGTAAGTTAGCTGGGGTCATTCAGACTAGGC	4.05	3.87	1.64	4.47	0.895	4.17	1.49	2.48	0.721	1.49
GCTAGTTGGTCAGTAAACGGTCACACACCGGTCG	-0.00893	0.121	0.352	-0.139	-0.393	0.395	0.552	-0.0958	-0.311	0.18
ATCGGAAGGTCGAAGGTGAGTATACCCACCCGAA	2.14	1.54	-0.0479	1.23	-0.0206	3.18	3.05	3.84	1.55	3.07
CCTTACTGGTCACGAGGTTATAGCACGACGAGCG	1.49	1.46	0.682	1.36	0.455	2.04	1.77	1.97	-0.0752	1.04
